# Laboratory results published in the supplement of paper PMC10105736.
# Unmarked numbers belong to inactive results.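 How the source made its calls: active = MAPPIT score above the 99th percentile of random reference set scores in the same batch; inactive = at or below it.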
# B1: wda (protein)
# chain: MSLPSASNHAHAASPVYSNSNNNKSSASSKKTSSKNDLLRCAVGLLLKQKNYVSNERFRRSDFLLLQNKQQFAVNKMLDTDLHGGNSFTFSNVQVITNNQHTVDQQFGRFSQFVEAQAEPLRLEMKRFYGPMLCHFYLDLLKAREPRGAVELLRKYAHLVAPVDMYDAPPPTKINGCSTTANESTFNIRFAKEAQDTGDTELDYFMRLVQTLSGYTRLEAAESDDTVAHFRSSKYELHTTAVVVNRICAYLQRRGHVLIMNLLYTWLHVHIVENEQRAFSEDHLLGLTDDLEGEDGEDDVVSKPAVTLNTRGDIRPSKSLTEKSNRKRPAEEPNIMLETDIKQEVETDESAELSKLQLNIDACLDTLKSATEQILKSQVELPRFLRISERSRGLTSAHLDPSECHMLAGFDNSAVQLWQLNQSYCRGKSFYRRYPQKRCPWELNNCANQEEETDEDSSDEDVKCSEEERRERNRARHCKYADNSYNEYGGFQLRGHTKGVTDVRFSAHYPLMYSVSKDATMRCWRAHNLHCAAIYRSHNYPIWCLDESPVGQYVVTGSKDLSARLWSLEKEHALIIYAGHTQDVECVAFHPNGNYIATGSADHSVRLWCATSGKLMRVFADCRQAVTQLAFSPDGKMLAAAGEETKVRIFDLAAGAQLAELKDHSASISSLSWSTHNRHLATACSDGTLRLWDIKKLSPMSDNSSAGSSSSATTNRVLTVNSSCQRLVDVFYGTSKTLYCIGT
# B2: okr (protein)
# chain: MRRSLAPSQRGPLRPESRHSFTPPLLKKNKRSCQQELEREQELDRRRLGALRDASNTSELPLPIRFTANSEYELAIAKVLARKFKVPMDNYVPDYGGKRVLGVRRCISRRPLHDPMACNALVLFHPPAYTEHERMGMDPTKVLVHVVVDPLLSNILRPHQREGVRFMYECVEGKRGNFNGCIMADEMGLGKTLQCVTLVWTLLRQGPECKPTINKAIVVSPSSLVKNWEKEFTKWLHGRLLCLPMEGGTKENTIRALEQFSMTSARLGTPVLLISYETFRIYAEILCKYEVGMVICDEGHRLKNSDNLTYQALMGLKTKRRVLLSGTPIQNDLTEYYSLVNFVNPEMLGTAAVFKRNFESAILRGQNTDSTEQERQRAIEKTQELIGLVDQCIIRRTNQILTKYLPVKFEMVICAKLTAIQLELYTNFLKSDQVRRSLADCNEKASLTALADITTLKKICSHPDLIYEKLTAREKGFENSQNVLPSNYKPKDLNPELSGKFMLLDFMLAAIRAEGNDKVVLISNYTQTLDLFEQLARKRKYGFVRLDGTMSIKKRSKVVDRFNDPESDSFLFMLSSKAGGCGLNLIGANRLFMFDPDWNPANDEQAMARVWRDGQKKPCYIYRLVASGSIEEKILQRQTHKKSLSSTIIDNNESAEKHFTRDDLKDLFTFDANILSDTHDKLKCKRCVQNIQMKPPPEDTDCTSHLSQWYHCSNNRGLPDNILAQAWMDCKCVSFVFHHRSQAQEIVPSAEEEATDQPEEKPESRKRSSTPASDDSADEDFRGF
# B3: Or43b (protein)
# chain: MFGHFKLVYPAPISEPIQSRDSNAYMMETLRNSGLNLKNDFGIGRKIWRVFSFTYNMVILPVSFPINYVIHLAEFPPELLLQSLQLCLNTWCFALKFFTLIVYTHRLELANKHFDELDKYCVKPAEKRKVRDMVATITRLYLTFVVVYVLYATSTLLDGLLHHRVPYNTYYPFINWRVDRTQMYIQSFLEYFTVGYAIYVATATDSYPVIYVAALRTHILLLKDRIIYLGDPSNEGSSDPSYMFKSLVDCIKAHRTMLNFCDAIQPIISGTIFAQFIICGSILGIIMINMVLFADQSTRFGIVIYVMAVLLQTFPLCFYCNAIVDDCKELAHALFHSAWWVQDKRYQRTVIQFLQKLQQPMTFTAMNIFNINLATNINVAKFAFTVYAIASGMNLDQKLSIKE
# B4: MP1 (protein)
# chain: MEPHFFFTVLWMLLMGTSSTYAQEIFGYCRTPDENSGTCINLRECGYLFELLQSEEVTEQDRRFLQASQCGYRNGQVLEKHFCFTNVQICCANSRMRNQQPQWGNHPQPTQTTKPTKRSGTKLLPMAPNCGENFGDRVVGGNETTKREFPWMALIEYTKPGNVKGHHCGGSLINHRYVLTAAHCVSAIPSDWELTGVRLGEWDASTNPDCTVGKNGRRDCNEPYVDYPVEERIPHPQYPGNSRDQLNDIALLRLRDEVQYSDFILPVCLPTLASQHNNIFLGRKVVVAGWGRTETNFTSNIKLKAELDTVPTSECNQRYATQRRTVTTKQMCAGGVEGVDSCRGDSGGPLLLEDYSNGNSNYYIAGVVSYGPTPCGLKGWPGVYTRVEAYLNWIENNVRA
# B5: bin3 (protein)
# chain: MEKRLSDSPGDCRVTRSTMTPTLRLDQTSRQEPLPQQPDNGPAAAPGKSKSPTPLPGKSQAAQHHQFRAPQQQQGPKNRNKAWSKRQHKAGGKHNPSACVGASSGQAQSTGSSVIAATLLPTAASAHKADLENIQNIHNKNLTAGGGVNHHGNAGTAHHGGGGGAGAHHAAAGGHHHHHNTRLAQNAAAGGASGGGTIQMHKKMLRGHHHHVLCAGNNANHTCCLVTGCNGSSIGGVGVAGSGGATASAGGGGASCKEAQSCKDTSSLSGNSSIAGSAGAGNAVHYCCGRSKFFLPEKRLRKEVIVPPTKFLLGGNISDPLNLNSLQNENTSNASSTNNTPATTPRQSPITTPPKVEVIIPPNIHDPLHLLDPVDSMEYEKQLTSPMKRAGPGGGMLHHRQHHYRTRKNRKRRRFDSNNTSHAGDEGGVGSELTDEPPLPAATSSLAASPVAAPLNVGGSLLLSESAAPAPGETAEMGQQQEQAHVHSPQSASTTTTAAEMPTPTPTSAAAATATAEHKEQSAPAPTATSSPQRQQQHVAAAAEELPTPETSAAAETPAEEMLLSCSATSASLVASTLAERRASRDLRLDLSSTCYGVGGTGLSFGGSISSSVGSSFGGGGRKRKISESSTSQKSKKFHRHDAMDKIVSPVVPQPGAWKRPPRILQPSGARKPSTRRSTSVSESELLSPVEEQPPKQLPLIGVEIPRDDTPDLPDHGLGSPLSTTSGATSHTAGEQDSLAGVDISMGDTLGSGVVGKAPLTSSLMLEPAKIPPIKMLPKFRADGLKYRYGNFDRYVDFRQMNEFRDVRLQVFQRHVELFENKDILDIGCNVGHMTITVARHLAPKTIVGIDIDRELVARARRNLSIFVRIPKEEKLLEVKAEPTVDAKANIAVKDETSGAAHKKTRRGKRRRKVHQGIHHHHHHHHDLEQLQQQQKLNSLLVKPHEFFPISFPLTYGRIPRILSSSKSPNMLGNKNQFPANVFFRHTNYVLKDESLMASDTQQYDLILCLSVTKWIHLNFGDNGLKMAFKRMFNQLRPGGKLILEAQNWASYKKKKNLTPEIYNNYKQIEFFPNKFHEYLLSSEVGFSHSYTLGVPRHMNKGFCRPIQLYAKGDYTPNHVRWSDAYYPQTPYEAYRGIYATLPVHRMGGGGSSAGGSNSGHAQMLHLSSSSRSQNYDTPHYAGSASGSASCRQTPMYQPTYNPLETDSYQPSYDMEYLNHMYVFASPLYQTVWSPPASLRKSSSHTPVFGSVRDAELDGDGSGGGGSGGGSYHRHVYPPNDDTCSPNANACNAFNSIRDADTDDSNQLPGGSRRHVYATNCGESSSSPQVNHHDAVGEFVDGLMDDEQKSSTGGGTGGAAYCDLSDA
# Legend:
# Experiment in all cases: MAPPIT interaction score (arbitrary units); higher = stronger binary interaction signal, active = hit call of the paper
# CG2991 = conditions: MAPPIT configuration: N-N; pair source set: RRS
# CG2772 = conditions: pair source set: RRS
# CG30472 = conditions: pair source set: RRS
# CG2021 = conditions: MAPPIT configuration: N-N; pair source set: DPIM
# CG2017 = conditions: MAPPIT configuration: N-N; pair source set: screen_1
# 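Further: HEK293T cells with Epo stimulation, STAT-responsive firefly luciferase reporter, fold induction versus unstimulated cells divided by the larger fold induction of two negative controls lacking either bait or prey.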
binder,measurement,setting,value
B1,MAPPIT interaction score,CG2991,-0.317
B2,MAPPIT interaction score,CG2772; MAPPIT configuration: N-C,-0.364
same,MAPPIT interaction score,CG2772; MAPPIT configuration: N-N,-0.357
B3,MAPPIT interaction score,CG30472; MAPPIT configuration: N-C,0.0282
same,MAPPIT interaction score,CG30472; MAPPIT configuration: N-N,0.0958
B4,MAPPIT interaction score,CG2021,-0.105
B5,MAPPIT interaction score,CG2017,0.262
